# Experimental data from PubChem BioAssay AID1159580 (chemical genetic matrix, 2015).
# Where “and” joins values, the source holds several entries; their conditions need not be identical. Equal entries are not always repeated. Hit rate of the full screen: of about 5,500 compounds, about 2,000 (36%) were called active. Roughly 18% stayed inconclusive and do not appear here. Cut-off read from the data, not from the text of the source: active = normalized growth mostly below about 0.91 (no sharp cut-off); inconclusive = no clear call, values can overlap the other calls; inactive = mostly above about 0.92. This is one part of the list. Where a structure was tested more than once in an assay, its records may differ in their call.
# Test: chemical genetic growth profiling, strain panel (AID 1159580);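 note: tested at 20 µM; growth read once vehicle control cultures reached saturation at 30 °C; 1 = growth at the plate median or of vehicle wells; lower values mean less growth of the strain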
# Conditions: growth OD
structure (smiles),measurement,setting,value
Cc1cc(O)c2c(c1)C(=O)c1cc(O)cc(O)c1C2=O,normalized growth,"S. cerevisiae deletion strains, locus YAL013W, strain DEP1, stronger effect = lower value",0.868 (active)
same,normalized growth,"S. cerevisiae deletion strains, locus YAL040C, strain CLN3, stronger effect = lower value",0.749 (active)
same,normalized growth,"S. cerevisiae deletion strains, locus YBR021W, strain FUR4, stronger effect = lower value",0.914 (inactive)
same,normalized growth,"S. cerevisiae deletion strains, locus YBR229C, strain ROT2, stronger effect = lower value",0.923 (inactive)
same,normalized growth,"S. cerevisiae deletion strains, locus YCL029C, strain bik1, stronger effect = lower value",0.734 (active)
same,normalized growth,"S. cerevisiae deletion strains, locus YCL061C, strain MRC1 (second series), stronger effect = lower value",0.986 (inactive)
same,normalized growth,"S. cerevisiae deletion strains, locus YDL035C, strain GPR1, stronger effect = lower value",0.699 (active)
same,normalized growth,"S. cerevisiae deletion strains, locus YDL074C, strain BRE1, stronger effect = lower value",0.56 (active)
same,normalized growth,"S. cerevisiae deletion strains, locus YDL101C, strain DUN1, stronger effect = lower value",0.732 (active)
same,normalized growth,"S. cerevisiae deletion strains, locus YDL134C, strain PPH21, stronger effect = lower value",0.783 (active)
same,normalized growth,"S. cerevisiae deletion strains, locus YDL185W, strain tfp1, stronger effect = lower value",0.795 (active)
same,normalized growth,"S. cerevisiae deletion strains, locus YDL192W, strain arf1, stronger effect = lower value",0.393 (active)
same,normalized growth,"S. cerevisiae deletion strains, locus YDR101C, strain arx1, stronger effect = lower value",0.584 (active)
same,normalized growth,"S. cerevisiae deletion strains, locus YDR162C, strain NBP2, stronger effect = lower value",0.483 (active)
same,normalized growth,"S. cerevisiae deletion strains, locus YDR318W, strain mcm21, stronger effect = lower value",0.712 (active)
same,normalized growth,"S. cerevisiae deletion strains, locus YDR363W, strain ESC2, stronger effect = lower value",1.02 (inactive)
same,normalized growth,"S. cerevisiae deletion strains, locus YDR388W, stronger effect = lower value",0.471 (active)
same,normalized growth,"S. cerevisiae deletion strains, locus YDR502C, strain sam2, stronger effect = lower value",0.56 (active)
same,normalized growth,"S. cerevisiae deletion strains, locus YEL061C, strain CIN8, stronger effect = lower value",0.745 (active)
same,normalized growth,"S. cerevisiae deletion strains, locus YER002W, strain NOP16, stronger effect = lower value",0.749 (active)
same,normalized growth,"S. cerevisiae deletion strains, locus YER110C, stronger effect = lower value",0.671 (active)
same,normalized growth,"S. cerevisiae deletion strains, locus YER155C, strain BEM2, stronger effect = lower value",0.716 (active)
same,normalized growth,"S. cerevisiae deletion strains, locus YER167W, strain BCK2, stronger effect = lower value",0.674 (active)
same,normalized growth,"S. cerevisiae deletion strains, locus YGL078C, strain dbp3, stronger effect = lower value",0.789 (active)
same,normalized growth,"S. cerevisiae deletion strains, locus YGL086W, strain mad1, stronger effect = lower value",0.645 (active)
same,normalized growth,"S. cerevisiae deletion strains, locus YGL248W, strain PDE1, stronger effect = lower value",0.853 (active)
same,normalized growth,"S. cerevisiae deletion strains, locus YGR078C, strain PAC10, stronger effect = lower value",0.723 (active)
same,normalized growth,"S. cerevisiae deletion strains, locus YGR135W, strain pre9, stronger effect = lower value",0.741 (active)
same,normalized growth,"S. cerevisiae deletion strains, locus YGR229C, strain SMI1, stronger effect = lower value",0.338 (active)
same,normalized growth,"S. cerevisiae deletion strains, locus YGR252W, strain gcn5, stronger effect = lower value",0.415 (active)
same,normalized growth,"S. cerevisiae deletion strains, locus YHR030C, strain SLT2, stronger effect = lower value",0.629 (active)
same,normalized growth,"S. cerevisiae deletion strains, locus YHR079C, strain IRE1 (second series), stronger effect = lower value",0.854 (active)
same,normalized growth,"S. cerevisiae deletion strains, locus YHR094C, strain hxt1, stronger effect = lower value",0.673 (active)
same,normalized growth,"S. cerevisiae deletion strains, locus YHR129C, strain ARP1, stronger effect = lower value",0.705 (active)
same,normalized growth,"S. cerevisiae deletion strains, locus YHR200W, strain rpn10, stronger effect = lower value",0.75 (active)
same,normalized growth,"S. cerevisiae deletion strains, locus YIL066C, strain RNR3, stronger effect = lower value",0.688 (active)
same,normalized growth,"S. cerevisiae deletion strains, locus YIL073C, strain SPO22, stronger effect = lower value",0.959 (inactive)
same,normalized growth,"S. cerevisiae deletion strains, locus YIL125W, strain kgd1, stronger effect = lower value",0.842 (active)
same,normalized growth,"S. cerevisiae deletion strains, locus YIR030C, strain dcg1, stronger effect = lower value",0.635 (active)
same,normalized growth,"S. cerevisiae deletion strains, locus YJL095W, strain BCK1, stronger effect = lower value",0.475 (active)
same,normalized growth,"S. cerevisiae deletion strains, locus YJL134W, strain LCB3, stronger effect = lower value",0.907 (active)
same,normalized growth,"S. cerevisiae deletion strains, locus YJL168C, strain set2, stronger effect = lower value",0.818 (active)
same,normalized growth,"S. cerevisiae deletion strains, locus YJL187C, strain SWE1 (second series), stronger effect = lower value",0.69 (active)
same,normalized growth,"S. cerevisiae deletion strains, locus YJR043C, strain POL32, stronger effect = lower value",0.708 (active)
same,normalized growth,"S. cerevisiae deletion strains, locus YJR075W, strain HOC1, stronger effect = lower value",0.998 (inactive) and 0.795 (active)
same,normalized growth,"S. cerevisiae deletion strains, locus YKL009W, strain mrt4, stronger effect = lower value",0.753 (active)
same,normalized growth,"S. cerevisiae deletion strains, locus YKL068W, stronger effect = lower value",0.857 (active)
same,normalized growth,"S. cerevisiae deletion strains, locus YKL085W, strain MDH1 (second series), stronger effect = lower value",0.795 (active)
same,normalized growth,"S. cerevisiae deletion strains, locus YKL085W, strain MDH1, stronger effect = lower value",0.795 (active)
same,normalized growth,"S. cerevisiae deletion strains, locus YKL190W, strain CNB1, stronger effect = lower value",0.823 (active)
same,normalized growth,"S. cerevisiae deletion strains, locus YKR001C, strain vps1, stronger effect = lower value",0.309 (active)
same,normalized growth,"S. cerevisiae deletion strains, locus YLR039C, strain RIC1, stronger effect = lower value",0.313 (active)
same,normalized growth,"S. cerevisiae deletion strains, locus YLR058C, strain SHM2, stronger effect = lower value",0.834 (active)
same,normalized growth,"S. cerevisiae deletion strains, locus YLR102C, strain apc9, stronger effect = lower value",0.837 (active)
same,normalized growth,"S. cerevisiae deletion strains, locus YLR262C, strain YPT6, stronger effect = lower value",0.383 (active)
same,normalized growth,"S. cerevisiae deletion strains, locus YLR268W, strain sec22, stronger effect = lower value",0.474 (active)
same,normalized growth,"S. cerevisiae deletion strains, locus YLR330W, strain CHS5, stronger effect = lower value",0.708 (active)
same,normalized growth,"S. cerevisiae deletion strains, locus YLR342W, strain FKS1 (second series), stronger effect = lower value",0.553 (active)
same,normalized growth,"S. cerevisiae deletion strains, locus YLR371W, strain rom2, stronger effect = lower value",0.612 (active)
same,normalized growth,"S. cerevisiae deletion strains, locus YLR418C, strain cdc73, stronger effect = lower value",0.324 (active)
same,normalized growth,"S. cerevisiae deletion strains, locus YML016C, strain PPZ1, stronger effect = lower value",0.916 (active)
same,normalized growth,"S. cerevisiae deletion strains, locus YML032C, strain rad52, stronger effect = lower value",0.6 (active)
same,normalized growth,"S. cerevisiae deletion strains, locus YML124C, strain tub3, stronger effect = lower value",0.724 (active)
same,normalized growth,"S. cerevisiae deletion strains, locus YMR078C, strain ctf18, stronger effect = lower value",0.776 (active)
same,normalized growth,"S. cerevisiae deletion strains, locus YMR223W, strain ubp8, stronger effect = lower value",0.643 (active)
same,normalized growth,"S. cerevisiae deletion strains, locus YMR263W, strain SAP30, stronger effect = lower value",0.968 (inactive) and 0.787 (active)
same,normalized growth,"S. cerevisiae deletion strains, locus YMR307W, strain GAS1, stronger effect = lower value",0.8 (active) and 0.335 (active)
same,normalized growth,"S. cerevisiae deletion strains, locus YNL067W, strain RPL9B, stronger effect = lower value",0.782 (active)
same,normalized growth,"S. cerevisiae deletion strains, locus YNL128W, strain TEP1, stronger effect = lower value",0.713 (active)
same,normalized growth,"S. cerevisiae deletion strains, locus YNL153C, strain GIM3, stronger effect = lower value",0.439 (active) and 0.847 (active)
same,normalized growth,"S. cerevisiae deletion strains, locus YNL175C, strain NOP13, stronger effect = lower value",0.732 (active)
same,normalized growth,"S. cerevisiae deletion strains, locus YNL197C, strain WHI3, stronger effect = lower value",0.727 (active)
same,normalized growth,"S. cerevisiae deletion strains, locus YNL224C, strain SQS1, stronger effect = lower value",0.861 (active)
same,normalized growth,"S. cerevisiae deletion strains, locus YNL233W, strain BNI4, stronger effect = lower value",0.63 (active)
same,normalized growth,"S. cerevisiae deletion strains, locus YNL250W, strain rad50, stronger effect = lower value",0.73 (active)
same,normalized growth,"S. cerevisiae deletion strains, locus YNL271C, strain bni1, stronger effect = lower value",0.782 (active)
same,normalized growth,"S. cerevisiae deletion strains, locus YNL298W, strain CLA4, stronger effect = lower value",0.716 (active)
same,normalized growth,"S. cerevisiae deletion strains, locus YNL307C, strain MCK1, stronger effect = lower value",0.59 (active)
same,normalized growth,"S. cerevisiae deletion strains, locus YNL322C, strain KRE1, stronger effect = lower value",0.832 (active)
same,normalized growth,"S. cerevisiae deletion strains, locus YNR052C, strain pop2, stronger effect = lower value",0.218 (active)
same,normalized growth,"S. cerevisiae deletion strains, locus YOL012C, strain htz1",0.486 (inactive)
same,normalized growth,"S. cerevisiae deletion strains, locus YOL147C, strain pex11, stronger effect = lower value",0.402 (active)
same,normalized growth,"S. cerevisiae deletion strains, locus YOR061W, strain CKA2, stronger effect = lower value",0.834 (active)
same,normalized growth,"S. cerevisiae deletion strains, locus YOR069W, strain VPS5, stronger effect = lower value",0.796 (active)
same,normalized growth,"S. cerevisiae deletion strains, locus YOR083W, strain WHI5 (second series), stronger effect = lower value",0.422 (active)
same,normalized growth,"S. cerevisiae deletion strains, locus YOR136W, strain idh2, stronger effect = lower value",0.661 (active)
same,normalized growth,"S. cerevisiae deletion strains, locus YOR144C, strain elg1, stronger effect = lower value",0.759 (active)
same,normalized growth,"S. cerevisiae deletion strains, locus YOR184W, strain ser1, stronger effect = lower value",0.299 (active)
same,normalized growth,"S. cerevisiae deletion strains, locus YOR316C, strain cot1, stronger effect = lower value",0.83 (active)
same,normalized growth,"S. cerevisiae deletion strains, locus YPL055C, strain LGE1, stronger effect = lower value",0.556 (active)
same,normalized growth,"S. cerevisiae deletion strains, locus YPL241C, strain CIN2, stronger effect = lower value",0.986 (inactive)
same,normalized growth,"S. cerevisiae deletion strains, locus YPR119W, strain clb2, stronger effect = lower value",0.808 (active)
same,normalized growth,"S. cerevisiae deletion strains, locus YPR141C, strain kar3, stronger effect = lower value",0.868 (active)
same,normalized growth,"S. cerevisiae deletion strains, locus YPR163C, strain tif3, stronger effect = lower value",0.403 (active)
same,normalized growth,"S. cerevisiae deletion strains, locus YPR167C, strain met16, stronger effect = lower value",0.708 (active)
same,normalized growth,"S. cerevisiae deletion strains, strain wtn01, stronger effect = lower value",0.608 (active)
same,normalized growth,"S. cerevisiae strains, strain wild type, stronger effect = lower value",0.715 (active)
